According to PubChem BioAssay (NCI):
This is part of a sample that, as a whole, favours compounds with a hit. Of some 83,000 tested, about 20% had one in any assay.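 Percent growth is the endpoint: 0 to 100 indicates growth inhibition (40 means 60% inhibition), 0 means no net growth, and negative values indicate cell death.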 Values without a mark were called inactive. The source made the active and inactive calls. The calls were made as follows: active = growth percent below 10; inactive = the rest.

Experiments:
Assay in all cases: NCI-60 one-dose screen, 48 h (100 = growth as untreated, 0 = no growth, -100 = all killed)
Conditions in all cases: 10 µM unless noted
NCI-H23 lung = tested on: NCI-H23 lung
NCI-H226 lung = tested on: NCI-H226 lung
NCI-H322M lung = tested on: NCI-H322M lung
HOP-62 NSCLC = tested on: HOP-62 NSCLC
NCI-H460 lung = tested on: NCI-H460 lung
HOP-92 NSCLC = tested on: HOP-92 NSCLC
A549/ATCC NSCLC = tested on: A549/ATCC NSCLC
786-0 renal = tested on: 786-0 renal
COLO 205 colon = tested on: COLO 205 colon
DU-145 prostate = tested on: DU-145 prostate
K-562 leukemia = tested on: K-562 leukemia
MALME-3M melanoma = tested on: MALME-3M melanoma
MDA-MB-231 breast = tested on: MDA-MB-231 breast
RXF 393 renal = tested on: RXF 393 renal
SF-268 CNS = tested on: SF-268 CNS
SF-295 CNS = tested on: SF-295 CNS
SF-539 CNS = tested on: SF-539 CNS
M14 melanoma = tested on: M14 melanoma
NCI-H522 lung = tested on: NCI-H522 lung
UACC-257 melanoma = tested on: UACC-257 melanoma

Compound	growth (NCI-H23 lung)	growth (NCI-H226 lung) [%]	growth (NCI-H322M lung) [%]	growth (HOP-62 NSCLC)	growth (NCI-H460 lung)	growth (HOP-92 NSCLC)	growth (A549/ATCC NSCLC) [%]	growth (786-0 renal)	growth (COLO 205 colon) [%]	growth (DU-145 prostate)	growth (K-562 leukemia)	growth (MALME-3M melanoma)	growth (MDA-MB-231 breast)	growth (RXF 393 renal)	growth (SF-268 CNS)	growth (SF-295 CNS)	growth (SF-539 CNS)	growth (M14 melanoma)	growth (NCI-H522 lung)	growth (UACC-257 melanoma)
COc1c2occc2c(OC)c2c(=O)c(-c3cc(-c4ccc(F)cc4)c(C#N)c(N)n3)c(C)oc12	36.1%	72.1	40.3	27.9%	24.9%	30.6%	25.2	51.2%	27.2	30.3%	19.5%	88.8%	30%	44.4%	35.5%	56.5%	67.7%	70.6%	–	–
O=C(CSc1nc2ccccc2[nH]1)Nc1ccc(-c2nc3ccccc3s2)c(Cl)c1	-32.5% (active)	40.3	64.9	10.2%	-4.98% (active)	-11.9% (active)	–	-72.9% (active)	19.5	–	20.4%	2.26% (active)	-36.8% (active)	21.8%	–	3.63% (active)	-88.6% (active)	-58.1% (active)	-9.43% (active)	16%
COC(=O)c1cc(=O)nc(N/N=C/c2ccco2)s1	106%	97.8	96.2	103%	106%	85.7%	107	114%	116	112%	101%	108%	117%	102%	106%	–	108%	121%	–	117%
CCC(C)/C(=C\C#N)NCCCN/C(=C/C#N)C(C)CC (configuration not stated)	97.3%	103	103	106%	116%	86.5%	103	98.1%	111	122%	98.8%	108%	103%	115%	113%	105%	97.1%	96.1%	–	106%
CC(=O)Oc1csc(N(C(C)=O)c2cc(C(=O)O)cc(C(=O)O)c2)n1	93.1%	101	99.8	99%	102%	47.3%	–	–	99.7	97.4%	102%	87.9%	89.2%	95.8%	92.9%	96.4%	89.6%	84.5%	93.1%	92.8%
c1ccc(Nc2nc(Nc3ccccc3)nc(Nc3ccccc3)n2)cc1	86.5%	89	57.3	90.6%	78%	60.9%	79.9	100%	76.1	93.6%	92.7%	88.7%	79.2%	84.3%	106%	69%	90.7%	89%	–	82.9%
N#Cc1c(Nc2ccccc2)nc2n(c1=O)-c1ccccc1Sc1ccccc1-2	88.5%	84.4	90.7	98.8%	90.7%	58.7%	78.8	90.2%	84.1	90%	57.6%	–	63.7%	82.2%	85.3%	84%	84.4%	95.1%	–	105%
c1ccc(-c2cn(-c3ccccc3)c(-c3ccccc3)n2)cc1	77.6%	93.4	104	82%	89.5%	69.4%	48	71.5%	95.2	71.4%	-51.5% (active)	95%	94.3%	79.9%	85.5%	127%	73.5%	–	–	-45.3% (active)
Clc1ccc(-c2nc3ccccc3s2)cc1Cl	94.2%	87.2	110	104%	96.4%	84.1%	97.7	103%	111	112%	–	114%	68%	109%	99.2%	108%	104%	104%	–	114%
CCCCCCCCCCCCNC(=O)[C@H]1CSC(c2cc3ccccc3s2)N1 (some centres not stated)	-7.5% (active)	22.8	16.6	-96.3% (active)	-54.8% (active)	62.5%	63.8	11.7%	95.6	-57.1% (active)	-55.8% (active)	15.4%	-86.9% (active)	-78.5% (active)	-74% (active)	18.9%	-68.1% (active)	-89% (active)	–	17.6%
C=C(C)[C@@H]1C[C@H](O)Cc2cc(F)ccc2N1	96.9%	95.6	102	87.4%	101%	95.6%	97.5	105%	101	107%	42.2%	109%	108%	100%	113%	116%	86.3%	88.6%	–	93.3%
O=C(O)Cc1cccc(=O)c(O)c1C(=O)O	108%	111	129	103%	124%	103%	104	100%	108	117%	–	92.5%	110%	112%	107%	117%	110%	102%	–	103%
Cc1c(C(=O)/C=C/c2csc3ccccc23)[n+](=O)c2ccccc2n1[O-]	44.4%	78.1	81.8	98.7%	66.6%	43.9%	61.7	88.3%	73.4	-3.03% (active)	21.7%	125%	64.2%	13.1%	44%	84.6%	89.2%	62.9%	–	81.5%
COc1ccc(-c2cn(-c3cccc(C(=O)/C=C/c4cc(OC)c(OC)c(OC)c4)c3)c(=O)[nH]2)cc1OC	93.9%	87.9	95.5	93%	91%	61.2%	89.5	80.2%	90.9	98.6%	50.7%	86%	72.1%	65.8%	65.8%	96.5%	76.5%	80.1%	–	80.1%
O=C(Nc1cccc(-n2cc(-c3ccncc3)c(-c3ccc(Cl)c(O)c3)n2)c1)c1ccccc1	90.8%	89.6	89.2	46.7%	48.7%	3.59% (active)	52.6	76.1%	100	56.9%	60.7%	53.1%	63.2%	0.59% (active)	68.3%	–	74.7%	54.9%	–	44.2%
C=COC(=O)CCCCCCCCC	108%	107	102	120%	106%	99%	–	102%	111	114%	–	104%	102%	106%	101%	115%	113%	108%	85.9%	107%
Nc1nc(-c2ccccc2)c(CCCOc2ccc(NC(=O)CBr)cc2)c(=O)[nH]1	94.4%	100	135	134%	108%	99.6%	93.3	115%	118	104%	94.3%	123%	87.4%	106%	91.8%	117%	93.1%	104%	–	86.9%
